Hit rate of the full screen: of about 360,000 compounds, about 25,000 (6.9%) were called active. Not shown: some 9% with an inconclusive outcome. What follows is part of a selection rich in actives, with near analogues and random picks from the rest. Values without a mark were called inactive. The call rests on the fitted dose curve; in most records, active means well fitted inhibition curve with a large enough effect; inconclusive means small, poorly fitted or top-dose-only effect; inactive means flat fitted curve, though single readings scatter.
Biological target: Luciferin 4-monooxygenase (Photinus pyralis) (UniProt P08659)
Sequence (P08659 whole entry, looked up): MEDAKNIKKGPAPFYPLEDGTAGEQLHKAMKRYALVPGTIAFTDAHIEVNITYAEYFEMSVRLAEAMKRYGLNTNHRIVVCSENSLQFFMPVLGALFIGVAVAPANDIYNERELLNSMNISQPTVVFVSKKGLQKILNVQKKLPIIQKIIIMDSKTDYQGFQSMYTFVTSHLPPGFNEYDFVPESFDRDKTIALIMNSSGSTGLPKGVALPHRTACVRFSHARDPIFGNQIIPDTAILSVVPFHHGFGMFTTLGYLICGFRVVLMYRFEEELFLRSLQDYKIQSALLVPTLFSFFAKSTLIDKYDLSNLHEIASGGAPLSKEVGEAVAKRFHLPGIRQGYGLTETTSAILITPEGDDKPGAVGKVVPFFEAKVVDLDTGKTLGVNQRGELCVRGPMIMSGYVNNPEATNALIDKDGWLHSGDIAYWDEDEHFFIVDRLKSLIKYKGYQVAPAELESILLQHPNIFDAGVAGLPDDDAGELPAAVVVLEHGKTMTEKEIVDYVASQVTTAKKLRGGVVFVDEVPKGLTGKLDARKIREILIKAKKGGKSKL
Test: qHTS profiling assay for firefly luciferase inhibitor/activator using purifed enzyme and Km concentrations of substrates (counterscreen for miR-21 project); further: nearly all actives have a fitted effect of over 55% in size;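 on activity change, negative = inhibition: plate controls were vehicle for no effect and reference inhibitor for full effect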
Settings: purified FLuc, luminescence inhibition; series mostly up to 57.5 µM; activity change, negative = inhibition: at the top concentration
How it was run: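 Purified P. pyralis luciferase (10nM final) with 10uM D-luciferin and 10uM ATP (Km levels) in 50mM Tris acetate pH 7.5, 10mM Mg acetate, 0.01% Tween-20, 0.05% BSA; qHTS 6-point titration, ~60 µM downward; luminescence read.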
Potency means the concentration at half of the fitted maximal effect.

SMILES	Potency	activity change, negative = inhibition [%]
Cc1ccc(Nc2nc(N)nc(CSc3nnc(C)s3)n2)cc1	10.7 µM (active)	
COc1ccccc1CNS(=O)(=O)c1cc(Br)cc2c1N(C(C)=O)C(C)C2 (stereo unspecified)		-3.66
CCOC(=O)c1ccc(NC(=O)C2CC(=O)N(c3ccc4c(c3)OCCO4)C2)cc1 (stereo unspecified)		4.6
O=C(/C=C/c1ccc2c(c1)OCO2)NCc1cn2cc(Cl)ccc2n1		-17.4
Cc1cccc(Nc2cc(C)nc(-n3nc(C)cc3C)n2)c1		-3.38
Cc1ccc2nc(-c3ccccn3)cc(C(=O)Nc3ccc4c(c3)OCO4)c2c1		-4.26
COc1cccc(NC(=O)CSc2nnc(-c3cccnc3)o2)c1		1.95
COc1ccc(CC(=O)N2CC(=O)Nc3ccc(Br)cc3C2c2ccc(F)cc2)cc1OC (stereo unspecified)		0.675
COc1ccc(Cl)cc1NC(=O)c1sc2nc3c(cc2c1N)CN(C)CC3		-1.38
O=C(COC(=O)c1ccncc1)c1ccccc1	23.9 µM (active)	
CC(C)Cc1cc(C(=O)NCCc2ccccc2)no1	10.7 µM (active)	
CC1CCN(c2nc3ccc(C(=O)N4CCN(c5ccccc5)CC4)cc3s2)CC1	23.9 µM (active)	
O=C1C2C3C=CC(C4CC34)C2C(=O)N1/N=C/c1ccc(-c2ccccc2[N+](=O)[O-])o1 (stereo unspecified)	10.7 µM (active)	
COc1ccc(CC(=O)N2N=C(C)CC2(O)C(F)(F)F)cc1 (stereo unspecified)		0.709
Cc1ccc(C)c(CNC(=O)c2cc3ccccn3n2)c1		-5.12
CC(=O)c1c(C)[nH]c(C(=O)COc2ccc3c(C)cc(=O)oc3c2)c1C		5.31
O=C1/C(=C\c2cccnc2)CN(Cc2ccccc2)C/C1=C\c1cccnc1		0.472
CCC1C(=O)c2ccccc2N(C)C1=O (stereo unspecified)		3.54
COc1ccccc1CNC(=O)COc1ccc(C)nc1[N+](=O)[O-]		2.76
Cc1ccc2nc(COc3cccc(NC(=O)c4cccc(Cl)c4)c3)cc(=O)n2c1		-1.22
COc1ccc(NC(=O)c2ccc(OC)cc2)cc1	4.78 µM (active)	
NC(=O)Cn1nc([N+](=O)[O-])nc1Oc1ccc(Br)cc1		-0.728
CC(=O)Nc1ccc(NC(=O)COc2ccc(-c3ccccc3)cc2)cc1		-2.67
CN(C)S(=O)(=O)c1ccc(C(=O)N(Cc2cccnc2)c2nc3c(F)cc(F)cc3s2)cc1		-2.45
Cc1cc2nc(-c3ccc(NC(=O)c4cc5ccccc5o4)cc3)oc2cc1C	23.9 µM (active)	
O=C(NCCCN1CCOCC1)c1cc2c(s1)CCC2		3.35

SMILES	Potency	activity change, negative = inhibition [%]
COc1ccc(Cl)cc1NC(=O)Cn1c(=O)c2ccccc2n2nncc12		-9.12
COc1ccc(NC(=O)CCCc2nnc3n(CCC(C)C)c(=O)c4sccc4n23)c(OC)c1		1.17
CCOC(=O)C1(Cc2ccccc2C)CCCN(C(=O)CN2C(=O)CSC2=O)C1 (stereo unspecified)		-15.3
COc1ccc(N2CCN(c3cc(C)nc4nncn34)CC2)cc1		-7.53
N#Cc1ccc(OCc2nnc(-c3ccc([N+](=O)[O-])cc3)o2)cc1		1.84
O=C(COC(=O)C1CCCCC1)Nc1ccc([N+](=O)[O-])cc1	16.9 µM (active)	
CN1C2CCC1/C(=C\c1ccccc1Cl)C(=O)/C2=C\c1ccccc1Cl		0.824
O=C1CCNCCN1[C@H](CO)Cc1ccccc1		1.19
O=C(COc1ccccc1)Nc1ccc(C(=O)N2CCCC2)cc1		-0.942
N#CCC(=O)Nc1ccc(C(=O)OCC(=O)Nc2sc3c(c2C#N)CCCC3)cc1		-9.6
Cc1nc2cc(NC(=O)NC3CC3)ccc2n1C		-15
COc1ccc(CCN=C2SCC(=O)N2Cc2ccccc2)cc1OC		1.96
O=C(O)c1cccc(S(=O)(=O)N2CC=C(c3ccccc3)CC2)c1		-6.25
COc1ccccc1NC(=O)c1ccc(C)s1	13.5 µM (active)	
CCOC(=O)CSc1nnc(NC(=O)c2cccc(S(=O)(=O)N3CCCCC3)c2)s1		-2.28
O=C(Nn1cnc2ccccc2c1=O)c1ccc(F)cc1Cl	13.5 µM (active)	
COCc1nnc(NC(=O)c2ccc3c(c2)OCO3)s1	23.9 µM (active)	
COc1cc(OC)c(C(=O)Nc2ccc(N(C)C)cc2)cc1OC	10.7 µM (active)	
CCc1c(-c2ccccc2)nc(N)c(C#N)c1-c1cccs1		-1.39
COc1ccccc1NC(=O)c1cc(Cl)nnc1Cl		-4.24
COC(=O)c1ccc(Cn2c(SCC(=O)N(C)c3ccccc3)nc3ccccc32)cc1		-16.2
CCOc1ccc(C(=O)CCN2CCOCC2)cc1		1.6
O=C(Nc1ccc(CSc2ccccc2)cc1)c1ccc(CN2CCOCC2)cc1		-7.97
COc1ccc(NS(=O)(=O)c2ccc(NC(=O)c3ccc(N(C)S(C)(=O)=O)cc3)cc2)cc1		8.07
COc1ccc(C)cc1NC(=O)CN1c2cccc3cccc(c23)S1(=O)=O		-0.145

— PubChem BioAssay AID588342 (National Center for Advancing Translational Sciences (NCATS), 2011)
